Source: PubChem BioAssay
For some assays here: Potency and affinity values are given separately. The source made the active and inactive calls.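 How the source made its calls, unless noted: active means compound raising the membrane signal above positive-control mean plus 3 SD in both repeats, and a primary screen hit; inactive means the rest.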

What was measured:
[1] = system: TRPC4 beta (transient receptor potential cation channel C4), mouse; assay: TRPC4 cation channel opening, retest – cell-based, Fluo4 calcium, HEK293 TRPC4beta/mu-opioid, duplicates, 10 µM, confirmation (AID 2426;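 active means fluorescence ratio normalized to control raised more than 50% in primary screen plus both repeat runs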;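 on activation: percent rise of integrated ratio over buffer wells lacking compound which define 0%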); settings: Fluo4 calcium fluorescence, at 10 µM; hits give high values
[2] = system: transient receptor potential cation channel C4 beta (TRPC4), mouse; assay: TRPC4 cation channel opening, second retest – cell-based, second round, Fluo4, HEK293 TRPC4beta/mu-opioid, 1 µM, confirmation (AID 2461;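 active means primary screen active and over 50% activation in each of two duplicate runs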); settings: Fluo4 calcium fluorescence, at 1 µM; hits give high values
[3] = system: TRPC4 (transient receptor potential cation channel C4 beta), mouse; assay: potentiation of DAMGO EC20 TRPC4 response – cell-based, second round, Fluo-4, HEK293 TRPC4beta/mu-opioid, 1 µM, confirmation (AID 2554;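 active means primary screen hit whose fluorescence ratio, in both repeats, exceeds the weak agonist control mean by 3 SD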); settings: DAMGO EC20, Fluo-4 calcium flux, at 1 µM; hits give high values
[4] = system: TRPC4 beta (transient receptor potential cation channel C4), mouse; assay: potentiation of DAMGO EC20 TRPC4 response – cell-based, Fluo-4, HEK293 TRPC4beta/mu-opioid, confirmation (AID 2555;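 active means primary screen hit whose calcium fluorescence ratio, in both repeats, exceeds the weak agonist control mean by 3 SD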); settings: DAMGO EC20, Fluo-4 calcium flux, at 10 µM; hits give high values
[5] = target: Short transient receptor potential channel 4 (Mus musculus) (UniProt Q9QUQ5); assay: blockers of DAMGO-evoked TRPC4 calcium flux – cell-based, Fluo4, HEK293 TRPC4beta/mu-opioid, confirmation (AID 2636;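 active means calcium signal cut by more than 3 SD below the full-agonist control yet still positive, in both repeats and the earlier primary screen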); settings: at 10 µM; hits give high values
[6] = target: Short transient receptor potential channel 4 (Mus musculus) (UniProt Q9QUQ5); assay: blockers of DAMGO-evoked TRPC4 calcium flux – cell-based, second round, Fluo4, HEK293 TRPC4beta/mu-opioid, 1 µM, confirmation (AID 2637;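 active means calcium signal ratio cut to more than 3 SD under the fully stimulated control mean yet still positive, in both repeats and the primary screen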;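 on inhibition: percent of integrated ratio relative to wells lacking test compound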); settings: at 1 µM; hits give high values
[7] = target: Short transient receptor potential channel 4 (Mus musculus) (UniProt Q9QUQ5); assay: calcium entry via TRPC4 opening agents – cell-based, HEK293 TRPC4/mu-opioid, Fluo-4 calcium, dose response (AID 434937;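 active means primary screen activator hit with a dose response curve and TRPC4 channel activation at any tested dose; inactive means no activation, no dose response, or not a primary hit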)
[8] = target: Short transient receptor potential channel 4 (Mus musculus) (UniProt Q9QUQ5); assay: potentiation of DAMGO-evoked TRPC4 calcium signal – cell-based, HEK293 TRPC4/mu-opioid, Fluo-4 calcium, EC20 DAMGO, dose response (AID 434941;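 active means earlier screen potentiator hit that boosts the TRPC4 ion channel at some dose, with a dose response; inactive means no potentiation, no dose response, or not a prior hit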;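 further: calcium entry triggered by an EC20 dose of DAMGO at the co-expressed mu-opioid receptor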)
[9] = target: Short transient receptor potential channel 6 (Mus musculus) (UniProt Q61143); assay: TRPC6 blockade by TRPC4 inhibitor hits – cell-based, HEK293, membrane potential dye, duplicate, selectivity assay for TRPC4 inhibitor project, confirmation (AID 434948;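 active means active in primary screen and both duplicates, each dropping signal beyond three positive-control SD with fluorescence still positive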); settings: HEK293 TRPC6, membrane potential dye fluorescence, at 10 µM, stimulated with maximal-effect acetylcholine; hits give high values
[10] = target: Short transient receptor potential channel 6 (Mus musculus) (UniProt Q61143); assay: TRPC6 opening by TRPC4 activator hits – cell-based, HEK293, membrane potential dye, duplicate, selectivity assay for TRPC4 activator project, confirmation (AID 434950;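 active means membrane potential signal rise above negative control mean plus 3 SD in both duplicates, also active in the earlier TRPC4 screen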); settings: HEK293 TRPC6, membrane potential fluorescence, at 10 µM; activation: hits give high values; outcome: activation
[11] = target: Short transient receptor potential channel 6 (Mus musculus) (UniProt Q61143); assay: positive modulators of mouse TRPC6 channel – HEK293 cells, membrane potential dye, duplicate, selectivity assay for TRPC4 potentiator project, confirmation (AID 434952); settings: HEK293 TRPC6, membrane potential dye fluorescence, at 10 µM, maximal acetylcholine added after compound; hits give high values
[12] = target: Short transient receptor potential channel 4 (Mus musculus) (UniProt Q9QUQ5); assay: calcium flux activators in TRPC4/5HT1a cells, counter-screen for TRPC4 activator project, cell-based, second counter screen, HEK293 TRPC4/5HT1a, Fluo-4 (AID 434977;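 active means calcium signal rise above buffer-control mean plus 5 SD in both duplicates, and also a hit in the primary screen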); settings: Fluo-4 calcium flux, at 10 µM; hits give high values
[13] = serotonin-gated TRPC4 signal block – cell-based, second counter screen, HEK293 TRPC4/5HT1a, Fluo-4, counter-screen for TRPC4 inhibitor project, confirmation (AID 434978;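 active means primary screen active whose calcium signal fell more than 3 SD beyond the full-serotonin control mean in both duplicate plates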;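 on outcome: serotonin given first at submaximal then at maximal dose after compound preincubation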); settings: Fluo-4 calcium flux, at 10 µM, serotonin added to trigger calcium flux; hits give high values
[14] = system: TRPC4 (mouse), co-expressed with 5HT1a in HEK293; assay: enhancement of serotonin-evoked TRPC4 response – cell-based, second counter screen, HEK293 TRPC4/5HT1a, Fluo-4, counter-screen for TRPC4 potentiator project, confirmation (AID 434979;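 active means signal rise over 3 SD above mean of control wells given weak agonist, in both repeats and first screen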); settings: Fluo-4 calcium flux, at 10 µM, serotonin added at its EC20 dose; hits give high values
[15] = nonspecific calcium rise without TRPC4 – cell-based, HEK293 mu-opioid receptor line, counter-screen for TRPC4 activator project, confirmation (AID 449723;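 active means hit in primary screen, with calcium signal over 5 SD above buffer well mean in both duplicates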;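 further: counter screen cells carry the mu-opioid receptor alone and lack TRPC4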); settings: HEK293 mu-opioid cells, Fluo-4 calcium fluorescence, at 10 µM; hits give high values
[16] = nonspecific potentiation of DAMGO calcium response – cell-based, HEK293 mu-opioid receptor line, counter-screen for TRPC4 allosteric potentiator project, confirmation (AID 449724;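 active means calcium signal rise more than 3 SD above the low-dose agonist control mean, in both duplicate plates and the primary screen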); settings: HEK293 mu-opioid receptor cells, Fluo-4 calcium flux, at 10 µM, compound added before EC20 DAMGO stimulus; hits give high values

Short transient receptor potential channel 4 (Mus musculus), sequence (Q9QUQ5 whole entry, looked up): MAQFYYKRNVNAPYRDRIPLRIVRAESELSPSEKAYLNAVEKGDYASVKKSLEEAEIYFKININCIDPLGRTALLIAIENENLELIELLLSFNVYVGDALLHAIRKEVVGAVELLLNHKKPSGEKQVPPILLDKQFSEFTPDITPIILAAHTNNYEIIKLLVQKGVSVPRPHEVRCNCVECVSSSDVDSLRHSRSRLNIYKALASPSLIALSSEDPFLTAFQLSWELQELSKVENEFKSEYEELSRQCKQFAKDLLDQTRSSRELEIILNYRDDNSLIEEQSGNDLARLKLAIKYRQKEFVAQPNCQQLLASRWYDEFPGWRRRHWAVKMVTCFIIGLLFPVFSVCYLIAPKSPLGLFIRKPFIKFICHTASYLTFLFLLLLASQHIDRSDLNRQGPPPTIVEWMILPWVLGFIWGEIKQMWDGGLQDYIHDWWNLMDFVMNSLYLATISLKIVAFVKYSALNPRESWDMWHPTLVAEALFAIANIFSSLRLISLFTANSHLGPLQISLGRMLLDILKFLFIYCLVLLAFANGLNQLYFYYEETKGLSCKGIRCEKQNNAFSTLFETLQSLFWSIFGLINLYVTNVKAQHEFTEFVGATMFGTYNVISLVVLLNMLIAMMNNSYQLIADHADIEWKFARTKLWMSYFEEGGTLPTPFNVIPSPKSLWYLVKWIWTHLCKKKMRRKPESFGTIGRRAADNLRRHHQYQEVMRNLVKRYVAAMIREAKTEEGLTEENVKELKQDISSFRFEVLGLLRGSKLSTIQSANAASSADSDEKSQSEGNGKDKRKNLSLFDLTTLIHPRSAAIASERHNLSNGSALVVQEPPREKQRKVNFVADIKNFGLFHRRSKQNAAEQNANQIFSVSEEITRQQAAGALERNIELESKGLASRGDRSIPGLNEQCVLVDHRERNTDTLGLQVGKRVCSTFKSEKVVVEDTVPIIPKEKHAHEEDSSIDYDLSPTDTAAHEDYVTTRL
Short transient receptor potential channel 6 (Mus musculus), sequence (Q61143 whole entry, looked up): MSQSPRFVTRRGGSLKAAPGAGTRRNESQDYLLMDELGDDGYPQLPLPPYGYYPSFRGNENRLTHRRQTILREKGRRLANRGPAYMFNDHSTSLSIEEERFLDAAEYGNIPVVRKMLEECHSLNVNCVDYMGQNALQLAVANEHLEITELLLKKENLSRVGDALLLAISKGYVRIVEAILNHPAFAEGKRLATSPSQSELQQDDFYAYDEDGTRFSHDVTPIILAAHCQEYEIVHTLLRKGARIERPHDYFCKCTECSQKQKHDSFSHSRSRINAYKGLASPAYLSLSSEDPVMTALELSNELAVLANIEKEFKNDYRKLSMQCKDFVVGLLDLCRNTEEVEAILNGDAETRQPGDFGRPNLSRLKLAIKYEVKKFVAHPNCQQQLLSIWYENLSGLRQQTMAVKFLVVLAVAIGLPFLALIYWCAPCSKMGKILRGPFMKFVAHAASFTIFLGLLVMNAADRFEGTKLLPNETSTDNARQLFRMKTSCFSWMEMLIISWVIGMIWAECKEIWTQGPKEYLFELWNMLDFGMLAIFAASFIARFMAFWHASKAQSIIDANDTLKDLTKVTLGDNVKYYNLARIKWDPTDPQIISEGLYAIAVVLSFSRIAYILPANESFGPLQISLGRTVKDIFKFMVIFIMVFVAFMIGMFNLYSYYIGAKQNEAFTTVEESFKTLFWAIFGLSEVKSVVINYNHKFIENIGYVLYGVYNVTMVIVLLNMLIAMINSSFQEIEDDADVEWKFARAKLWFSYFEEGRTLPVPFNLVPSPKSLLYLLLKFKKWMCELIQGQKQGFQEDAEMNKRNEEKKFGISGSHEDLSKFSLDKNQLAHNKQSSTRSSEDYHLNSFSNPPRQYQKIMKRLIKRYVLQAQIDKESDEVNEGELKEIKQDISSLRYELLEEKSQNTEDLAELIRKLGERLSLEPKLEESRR

CCc1nc2ccccc2n1Cc1ccccc1OC
active: inhibition [5] 66% | inhibition [6] 48% | inhibition [13] 43.4%
inactive: outcome [1] | outcome [2] | outcome [3] | outcome [4] | outcome [7] | outcome [8] | outcome [9] | outcome [10] | outcome [11] | outcome [12] | outcome [14] | outcome [15] | outcome [16]

OCC1(Cc2ccccc2)CCCN(Cc2cnn(-c3ccccc3)c2)C1 (centres undefined)
inactive: outcome [1] | outcome [2] | outcome [3] | outcome [4] | outcome [7] | outcome [8] | outcome [9] | outcome [10] | outcome [11] | outcome [12] | outcome [14] | outcome [15] | outcome [16]
active: inhibition [5] 91% | inhibition [6] 42% | inhibition [13] 36.1%

CCCCn1c(NCc2ccc(N(C)C)cc2)nc2ccccc21
active: inhibition [5] 93% | inhibition [6] 50% | inhibition [9] 51.5% | inhibition [13] 24.4%
inactive: outcome [1] | outcome [2] | outcome [3] | outcome [4] | outcome [7] | outcome [8] | outcome [10] | outcome [11] | outcome [12] | outcome [14] | outcome [15] | outcome [16]

CC1CCN(CCCOc2ccc(OCc3ccccc3)cc2)CC1
inactive: outcome [1] | outcome [2] | outcome [3] | outcome [4] | outcome [6] | outcome [7] | outcome [8] | outcome [9] | outcome [10] | outcome [11] | outcome [12] | outcome [14] | outcome [15] | outcome [16]
active: inhibition [5] 96% | inhibition [13] 22.7%

COC(=O)C1=C(C)N(Cc2ccccc2)C(=S)N[C@H]1c1ccccc1
inactive: outcome [1] | outcome [2] | outcome [3] | outcome [4] | outcome [6] | outcome [7] | outcome [8] | outcome [9] | outcome [10] | outcome [11] | outcome [12] | outcome [14] | outcome [15] | outcome [16]
active: inhibition [5] 73% | inhibition [13] 25.6%

Clc1cccc(C[n+]2cc(-c3ccccc3)n3c2CCC3)c1
inactive: outcome [1] | outcome [2] | outcome [3] | outcome [4] | outcome [7] | outcome [8] | outcome [9] | outcome [10] | outcome [11] | outcome [12] | outcome [14] | outcome [15] | outcome [16]
active: inhibition [5] 95% | inhibition [6] 51% | inhibition [13] 15.5%

CN(C(=O)CSc1nc(-c2ccc(C(C)(C)C)cc2)c(C#N)c(=O)[nH]1)C1CCCCC1
active: inhibition [5] 97% | inhibition [13] 4.92%
inactive: outcome [1] | outcome [2] | outcome [3] | outcome [4] | outcome [6] | outcome [7] | outcome [8] | outcome [9] | outcome [10] | outcome [11] | outcome [12] | outcome [14] | outcome [15] | outcome [16]

Clc1ccc(CN2C3=NCCN3c3ccccc32)cc1Cl
active: inhibition [6] 65% | inhibition [13] 20.3%
inactive: outcome [1] | outcome [2] | outcome [3] | outcome [4] | outcome [5] | outcome [7] | outcome [8] | outcome [9] | outcome [10] | outcome [11] | outcome [12] | outcome [14] | outcome [15] | outcome [16]

COc1ccc(C2NC(C(=O)O)Cc3c2[nH]c2ccccc32)cc1CN1CCN(c2ccc(F)cc2)CC1 (centres undefined)
inactive: outcome [1] | outcome [2] | outcome [3] | outcome [4] | outcome [6] | outcome [7] | outcome [8] | outcome [9] | outcome [10] | outcome [11] | outcome [12] | outcome [14] | outcome [15] | outcome [16]
active: inhibition [5] 58% | inhibition [13] 41.6%

C/C(N)=C(/C#N)C(=O)COC(=O)CC12CC3CC(CC(C3)C1)C2
inactive: outcome [1] | outcome [2] | outcome [3] | outcome [4] | outcome [6] | outcome [7] | outcome [8] | outcome [9] | outcome [10] | outcome [11] | outcome [12] | outcome [14] | outcome [15] | outcome [16]
active: inhibition [5] 83% | inhibition [13] 32.2%

COc1cc(C(=O)N(CCc2ccccc2)C2=CC3CCC(C2)N3C)cc(OC)c1OC (centres undefined)
inactive: outcome [1] | outcome [2] | outcome [3] | outcome [4] | outcome [5] | outcome [7] | outcome [8] | outcome [9] | outcome [10] | outcome [11] | outcome [12] | outcome [13] | outcome [14] | outcome [15] | outcome [16]
active: inhibition [6] 54%

CNC(=S)N1CCN(C(c2ccccc2)c2ccccc2)CC1
inactive: outcome [2] | outcome [3] | outcome [4] | outcome [6] | outcome [7] | outcome [8] | outcome [9] | outcome [10] | outcome [11] | outcome [12] | outcome [13] | outcome [14] | outcome [15] | outcome [16]
active: activation [1] 223% | inhibition [5] 93%

COC(=O)c1c(NC(=O)CSc2ncn[nH]2)sc(C)c1C
active: inhibition [5] 67%
inactive: outcome [1] | outcome [2] | outcome [3] | outcome [4] | outcome [6] | outcome [7] | outcome [8] | outcome [9] | outcome [10] | outcome [11] | outcome [12] | outcome [13] | outcome [14] | outcome [15] | outcome [16]

CC(=O)C1=C(O)C(=O)N(Cc2ccccc2)C1c1ccc([N+](=O)[O-])cc1 (centres undefined)
active: inhibition [5] 95% | inhibition [6] 61% | inhibition [13] 34.5%
inactive: outcome [1] | outcome [2] | outcome [3] | outcome [4] | outcome [7] | outcome [8] | outcome [9] | outcome [10] | outcome [11] | outcome [12] | outcome [14] | outcome [15] | outcome [16]
